Results filed as inconclusive are left out. The source made the active and inactive calls. Rule for the calls, unless noted: active = hit-call score of the fitted dose curve at least 0.9, where 1 is the maximum; inconclusive = response in the unintended direction; inactive = score below 0.9.

In general, AC50 refers to the concentration at which the activity in the assay is half-maximal.

Test [1] concerns the target Estrogen receptor beta (Homo sapiens) (UniProt Q92731). Description: ATG_hERb_XSP1: Attagene TRANS-FACTORIAL Multi-Species (XSP1) HepG2 Assay for human Estrogen Receptor (ESR2) (AID 2283788). Put shortly:
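Multiplexed trans-activation in transfected HepG2: ERβ-Gal4 reporter transcripts after 24 h treatment, detected by RT-PCR plus capillary electrophoresis.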

For test [2], the target named is Nuclear receptor subfamily 1 group I member 2 (Mus musculus) (UniProt O54915). Put plainly: ATG_mPXR_XSP1: Attagene TRANS-FACTORIAL Multi-Species (XSP1) HepG2 Assay for mouse Pregnane X Receptor (PXR) (AID 2283803). Put shortly: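 Transiently transfected HepG2 cells expressing a receptor-Gal4 chimera drive a GAL4-UAS reporter; 3 nM 6-alpha-fluorotestosterone included. Reporter mRNA read 24 h post-dose by RT-PCR and capillary electrophoresis; gain of signal relative to DMSO.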

A short description of test [3]: ATG_M_19_XSP2: Attagene TRANS-FACTORIAL Multi-Species (XSP2) HepG2 Assay for M32 Transcription Factor (Internal Marker) (AID 2283822). Put shortly: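 Internal background marker in a multi-species nuclear receptor TRANS panel: transfected HepG2 cells exposed 24 h, with 3 nM 6-alpha-fluorotestosterone and 1.5 nM norgestrel present. Readout is RT-PCR of reporter transcripts resolved by capillary electrophoresis, gain-of-signal versus DMSO.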

In test [4] the target is Nuclear receptor subfamily 1 group I member 2 (Mus musculus) (UniProt O54915). Description: ATG_mPXR_XSP2: Attagene TRANS-FACTORIAL Multi-Species (XSP1) HepG2 Assay for mouse Pregnane X Receptor (PXR) (AID 2283831). The method, boiled down:
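Transient HepG2 transfection, multiplexed GAL4-UAS reporters, NR-GAL4 chimeras. 24 h compound exposure. Readout: reporter mRNA, RT-PCR, fluorescent capillary electrophoresis; positive direction vs DMSO baseline.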

In test [5] the target is Thyroid hormone receptor alpha (Rattus norvegicus) + Thyroid hormone receptor beta (Rattus norvegicus) (UniProt P18113+P63059). Put plainly: TOX21_TR_LUC_GH3_Agonist_Followup: Tox21 GH3 Thyroid Hormone Receptor Agonism Luciferase Follow-Up Assay (AID 2283939). Put shortly:
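Agonist-mode confirmatory run: 15 concentrations (5 nM to 92 uM final) on GH3 rat pituitary cells, 24 h at 37C/5% CO2, T3 as positive control. Luminescence read with ONE-Glo after 30 min.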

The target of test [6] is THRA (gene 7067) (UniProt P10827). Put plainly: TOX21_TRA_COA_Agonist_Followup_ratio: Tox21 Thyroid Hormone Receptor alpha Agonism through Coactivator Recruitment Follow-Up Assay, Ratio (AID 2283948; active = hit-call score of the fitted dose curve at least 0.9, where 1 is the maximum; inactive = score below 0.9). The method, boiled down: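 GST-TRa LBD 2.5 nM + 0.10% BSA + cpd; add fluorescein-SRC-2 200 nM, Tb-anti-GST 2 nM. TR-FRET ex 340, em 520/495 ratio. Norm: DMSO 0%, T3 100%; gain-of-signal fit.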

For test [7], the target named is THRB (gene 7068) (UniProt P10828). Put plainly: TOX21_TRB_BLA_Agonist_Followup_ratio: Tox21 Thyroid Hormone Receptor beta Agonism Beta-lactamase (BLA) Follow-Up Assay, Ratio (AID 2283954). Put shortly:
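Agonist mode: compounds (11-point, triplicate) incubated 18 h with HEK293T cells carrying GAL4-DBD/human TRβ-LBD and UAS-β-lactamase. Blue/green (460/530 nm) FRET ratio read after 2 h CCF4-AM loading; CellTiter-Glo viability run in the same plates.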

For test [8] the target is unchanged. Put plainly: TOX21_TRB_COA_Agonist_Followup_ratio: Tox21 Thyroid Hormone Receptor beta Agonism through Coactivator Recruitment Follow-Up Assay, Ratio (AID 2283963; active = hit-call score of the fitted dose curve at least 0.9, where 1 is the maximum; inactive = score below 0.9). The method, boiled down: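 First, the GST-fused TRβ ligand-binding domain (5.0 nM) was incubated with test compound in 0.10% BSA. Next, fluorescein-tagged SRC-2 peptide (200 nM) and terbium anti-GST antibody (2 nM) were added. Finally, TR-FRET emission ratios were normalized against DMSO and T3 controls.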

Test [9] concerns the target Retinoic acid receptor RXR-alpha (Homo sapiens) (UniProt P19793). Put plainly: TOX21_TR_RXR_BLA_Agonist_Followup_ratio: Tox21 Thyroid Hormone Receptor beta Retinoid X Receptor alpha (RXRa) Agonism Beta-lactamase (BLA) Follow-Up Assay, Ratio (AID 2283968). Put shortly:
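Agonist mode: compounds given to RXRa-bla HEK293T cells at 11 concentrations, triplicate, 16 h at 37C/5% CO2. Readout is the 460:530 nm blue/green ratio after 2 h substrate loading at room temperature; DMSO baseline, 9-cis retinoic acid control.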

Test [10] is described as follows: TOX21_TR_RXR_BLA_Agonist_Followup_viability: Viability Assessment in the Tox21 Thyroid Hormone Receptor beta Retinoid X Receptor alpha (RXRa) Agonism Beta-lactamase (BLA) Follow-Up Assay (AID 2283970). The method, boiled down: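 CellTiter-Glo ATP luciferase read-out of cell viability, multiplexed with the beta-lactamase reporter run. RXRa-bla HEK293T cells in charcoal-stripped serum medium were exposed 16 h at 37C; data fitted both directions relative to DMSO.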

A short description of test [11]: CCTE_Deisenroth_H295R-HTRF_384WELL_ESTRADIOL: CCTE's H295R-HTRF Assay Evaluation of Estradiol Concentration, Deisenroth Lab (AID 2284361; active = hit-call score of the fitted dose curve at least 0.9, where 1 is the maximum; inactive = score below 0.9). The note with it: actives raise or lower the signal. Put shortly: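 Estradiol secreted into medium by H295R adrenocortical cells, quantified by HTRF after 48 h dosing over a nine-point 0.001 - 100 uM final range; gain or loss versus DMSO. Parallel ATP-luminescence viability readout; n=5 experiments.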
(In general: Time-resolved FRET reads energy transfer from a long-lived donor to a nearby acceptor.)

Test [12] in a line: CCTE_Deisenroth_H295R-HTRF_384WELL_TESTOSTERONE: CCTE's H295R-HTRF Assay Evaluation of Testosterone Concentration, Deisenroth Lab (AID 2284373; active = hit-call score of the fitted dose curve at least 0.9, where 1 is the maximum; inactive = score below 0.9). The note with it: actives raise or lower the signal. The method, boiled down: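 Secreted testosterone was quantified by HTRF immunoassay of medium from human adrenocortical H295R cells after 48 h chemical exposure at 0.001–100 uM final. Gain or loss was fitted against DMSO. ATP-based viability was read on matched wells, five experimental replicates.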

Test [13] can be described thus: CCTE_Deisenroth_H295R-HTRF_384WELL_CTOX: Cytotoxicity Assessment in CCTE's H295R-HTRF Assay, Deisenroth Lab (AID 2284380). The method, boiled down:
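Luminescent ATP viability readout (CellTiter-Glo 2.0), multiplexed on plates used for hormone sampling, after 48 h chemical exposure. Human H295R cells; final concentrations 0.001–100 uM in nine steps, technical triplicates, five experiments; DMSO baseline.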

Test [14] addresses human Caspase 5 (CASP5), CASP5 (gene 838) (UniProt P51878). Description: NVS_ENZ_hCASP5: NovaScreen (NVS) Enzymatic Assay for human Caspase 5 (CASP5) (AID 2283137). The method, boiled down:
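Loss of fluorescent signal versus DMSO scored for E. coli-derived human CASP5 cleaving a fluorescent substrate, 2 h post-dosing; compounds first tested at 25 uM in duplicate, hits rerun in concentration series with 50 uM top concentration.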

Test [15] has as its target human Dual Specificity Protein Phosphatase 3 (DUSP3), DUSP3 (gene 1845) (UniProt P51452). Description: NVS_ENZ_hDUSP3: NovaScreen (NVS) Enzymatic Assay for human Dual Specificity Protein Phosphatase 3 (DUSP3) (AID 2283152). Put shortly: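 Cell-free fluorescence-intensity enzyme activity assay with recombinant protein and substrate; loss of signal fitted relative to DMSO baseline. Primary screen in duplicate at 25 uM, actives then run in concentration series; measured 0 h after dosing.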

In test [16] the target is D(1A) dopamine receptor (Homo sapiens) (UniProt P21728). Put plainly: NVS_GPCR_hDRD1: NovaScreen (NVS) G Protein-Coupled Receptor Assay for human Dopamine Receptor D1 (DRD1) (AID 2283269). Put shortly:
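HEK293-derived receptor preparation; radioligand competitive displacement; 1 h; filtration + scintillation counting. DMSO = negative control/baseline. Primary: 25 uM, duplicate; secondary: concentration–response for actives.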

For test [17], the target named is human Neurokinin, NK2 Receptor, TACR2 (gene 6865) (UniProt P21452). Put plainly: NVS_GPCR_hNK2: NovaScreen (NVS) G Protein-Coupled Receptor Assay for human Neurokinin, NK2 Receptor (AID 2283278).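 Note: actives reduce bound radioligand signal relative to DMSO baseline.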 The method, boiled down:
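Filter-based scintillation counting measured radioligand bound to receptor extracted from CHO cells, 4 hours after compound addition. Chemicals screened first at 25 uM in duplicate, with actives retested in concentration series relative to DMSO.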

Test [18] concerns the target human Opioid Receptor Mu (Opiate Mu), OPRM1 (gene 4988) (UniProt P35372). Description: NVS_GPCR_hOpiate_mu: NovaScreen (NVS) G Protein-Coupled Receptor Assay for human Opioid Receptor Mu (Opiate Mu) (AID 2283290).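 Note: hits lower bound tracer signal versus DMSO meaning displacement of the ligand.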 The method, boiled down:
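CHO-derived receptor protein, cell-free; radioligand displacement, filtration + scintillation counting, read at 2.5 h. DMSO = negative control/baseline. Primary: 25 uM single conc, duplicate; secondary: concentration series.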

A short description of test [19]: STM_H9_OrnCyssISnorm_ratio: Stemina devTOX quickPredict H9 human embryonic stem cell (hESC)-based Assay for Ornithine (ORN):Cystine (CYSS) Ratio (AID 2283714). The method, boiled down:
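H9 hESC, 72h, q24h re-dose; last-day media → acetonitrile deproteinization → UPLC-HRMS. ORN:CYSS ratio from isotope-normalized EIC areas, vs 0.1% DMSO; MTX references on each plate.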

Test [20] addresses human Thromboxane A2 Receptor (TXA2), TBXA2R (gene 6915) (UniProt P21731). Put plainly: NVS_GPCR_hTXA2: NovaScreen (NVS) G Protein-Coupled Receptor Assay for human Thromboxane A2 Receptor (TXA2) (AID 2283282).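 Note: actives reduce bound radioligand signal relative to DMSO baseline.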 The method, boiled down: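 Filter scintillation counting of bound radioligand, human platelet protein, 1 h exposure. Single-concentration duplicates (25 uM) first, concentration-response follow-up for actives. Binding loss scored against DMSO baseline.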

Nuclear receptor subfamily 1 group I member 2 (Mus musculus), sequence (O54915 whole entry, looked up, the tested form may be a part): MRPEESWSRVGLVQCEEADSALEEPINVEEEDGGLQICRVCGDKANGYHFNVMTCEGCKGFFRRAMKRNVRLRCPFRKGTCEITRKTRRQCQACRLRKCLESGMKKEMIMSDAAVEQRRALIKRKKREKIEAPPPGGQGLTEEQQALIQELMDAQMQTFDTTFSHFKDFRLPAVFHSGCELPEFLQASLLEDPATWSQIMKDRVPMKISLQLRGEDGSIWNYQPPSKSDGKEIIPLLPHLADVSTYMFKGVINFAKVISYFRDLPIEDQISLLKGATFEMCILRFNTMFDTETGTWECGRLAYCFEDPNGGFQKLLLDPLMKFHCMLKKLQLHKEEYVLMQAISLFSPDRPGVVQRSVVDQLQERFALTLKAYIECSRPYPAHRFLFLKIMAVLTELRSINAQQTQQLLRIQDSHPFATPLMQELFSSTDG
THRB (gene 7068), sequence (P10828 whole entry, looked up, the tested form may be a part): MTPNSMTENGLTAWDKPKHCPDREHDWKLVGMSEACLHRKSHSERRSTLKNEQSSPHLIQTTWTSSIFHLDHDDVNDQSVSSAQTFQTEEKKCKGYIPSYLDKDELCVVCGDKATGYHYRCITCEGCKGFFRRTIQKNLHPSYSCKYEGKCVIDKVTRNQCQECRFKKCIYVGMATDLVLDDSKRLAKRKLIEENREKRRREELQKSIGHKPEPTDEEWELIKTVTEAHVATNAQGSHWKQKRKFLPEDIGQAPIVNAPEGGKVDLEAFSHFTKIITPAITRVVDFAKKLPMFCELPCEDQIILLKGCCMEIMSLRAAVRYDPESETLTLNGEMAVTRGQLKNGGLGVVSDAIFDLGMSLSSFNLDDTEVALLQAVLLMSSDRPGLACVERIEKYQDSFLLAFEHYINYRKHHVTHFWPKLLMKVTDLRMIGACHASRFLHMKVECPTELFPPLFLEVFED
human Caspase 5 (CASP5), CASP5 (gene 838), sequence (P51878 whole entry, looked up): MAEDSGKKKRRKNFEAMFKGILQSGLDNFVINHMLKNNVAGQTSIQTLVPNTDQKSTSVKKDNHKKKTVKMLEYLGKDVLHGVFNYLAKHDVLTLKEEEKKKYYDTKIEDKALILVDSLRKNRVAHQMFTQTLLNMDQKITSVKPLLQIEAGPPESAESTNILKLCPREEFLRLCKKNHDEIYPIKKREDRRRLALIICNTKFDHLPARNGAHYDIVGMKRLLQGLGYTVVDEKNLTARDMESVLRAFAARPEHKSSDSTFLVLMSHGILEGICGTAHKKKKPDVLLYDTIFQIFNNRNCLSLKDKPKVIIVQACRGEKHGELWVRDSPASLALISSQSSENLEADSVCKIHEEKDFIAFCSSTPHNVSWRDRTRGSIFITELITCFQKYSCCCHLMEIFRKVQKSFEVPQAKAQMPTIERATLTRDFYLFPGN
human Thromboxane A2 Receptor (TXA2), TBXA2R (gene 6915), sequence (P21731 whole entry, looked up): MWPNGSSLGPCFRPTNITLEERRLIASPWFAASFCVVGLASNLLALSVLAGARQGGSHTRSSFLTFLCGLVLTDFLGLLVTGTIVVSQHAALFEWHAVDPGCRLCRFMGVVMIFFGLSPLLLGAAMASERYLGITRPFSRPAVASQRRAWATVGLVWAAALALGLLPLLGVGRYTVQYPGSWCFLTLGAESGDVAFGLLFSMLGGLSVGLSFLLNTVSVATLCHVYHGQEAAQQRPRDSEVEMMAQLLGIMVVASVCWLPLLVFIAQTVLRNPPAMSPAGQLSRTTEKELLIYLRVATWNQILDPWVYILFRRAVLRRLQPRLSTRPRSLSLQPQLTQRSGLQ
THRA (gene 7067), sequence (P10827 whole entry, looked up, the tested form may be a part): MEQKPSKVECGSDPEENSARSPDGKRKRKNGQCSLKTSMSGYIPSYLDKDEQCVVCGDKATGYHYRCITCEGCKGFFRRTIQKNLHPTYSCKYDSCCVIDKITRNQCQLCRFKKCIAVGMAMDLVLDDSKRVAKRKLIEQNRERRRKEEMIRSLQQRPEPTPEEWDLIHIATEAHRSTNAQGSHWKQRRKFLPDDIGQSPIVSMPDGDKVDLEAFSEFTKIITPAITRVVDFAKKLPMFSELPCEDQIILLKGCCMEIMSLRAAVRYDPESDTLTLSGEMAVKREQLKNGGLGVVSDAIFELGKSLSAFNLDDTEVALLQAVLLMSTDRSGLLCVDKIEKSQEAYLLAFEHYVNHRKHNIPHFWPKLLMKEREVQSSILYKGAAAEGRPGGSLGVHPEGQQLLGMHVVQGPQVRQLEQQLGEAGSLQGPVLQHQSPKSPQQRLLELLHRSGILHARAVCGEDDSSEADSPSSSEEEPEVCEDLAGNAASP
Thyroid hormone receptor alpha (Rattus norvegicus) + Thyroid hormone receptor beta (Rattus norvegicus), sequence (P63059 whole entry, looked up): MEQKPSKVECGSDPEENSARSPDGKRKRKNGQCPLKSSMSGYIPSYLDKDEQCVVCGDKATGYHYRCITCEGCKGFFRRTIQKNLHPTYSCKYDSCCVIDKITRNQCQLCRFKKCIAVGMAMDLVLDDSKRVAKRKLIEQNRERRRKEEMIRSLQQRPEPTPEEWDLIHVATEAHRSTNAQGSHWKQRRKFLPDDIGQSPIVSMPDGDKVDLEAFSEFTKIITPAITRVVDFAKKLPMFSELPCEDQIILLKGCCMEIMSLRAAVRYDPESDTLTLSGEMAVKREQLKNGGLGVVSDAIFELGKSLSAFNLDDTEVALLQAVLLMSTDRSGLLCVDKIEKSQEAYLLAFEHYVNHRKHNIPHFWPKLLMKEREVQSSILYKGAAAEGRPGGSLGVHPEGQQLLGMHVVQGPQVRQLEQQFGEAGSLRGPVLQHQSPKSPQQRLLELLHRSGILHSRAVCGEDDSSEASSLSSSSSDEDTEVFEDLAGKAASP
Thyroid hormone receptor alpha (Rattus norvegicus) + Thyroid hormone receptor beta (Rattus norvegicus), sequence (P18113 whole entry, looked up): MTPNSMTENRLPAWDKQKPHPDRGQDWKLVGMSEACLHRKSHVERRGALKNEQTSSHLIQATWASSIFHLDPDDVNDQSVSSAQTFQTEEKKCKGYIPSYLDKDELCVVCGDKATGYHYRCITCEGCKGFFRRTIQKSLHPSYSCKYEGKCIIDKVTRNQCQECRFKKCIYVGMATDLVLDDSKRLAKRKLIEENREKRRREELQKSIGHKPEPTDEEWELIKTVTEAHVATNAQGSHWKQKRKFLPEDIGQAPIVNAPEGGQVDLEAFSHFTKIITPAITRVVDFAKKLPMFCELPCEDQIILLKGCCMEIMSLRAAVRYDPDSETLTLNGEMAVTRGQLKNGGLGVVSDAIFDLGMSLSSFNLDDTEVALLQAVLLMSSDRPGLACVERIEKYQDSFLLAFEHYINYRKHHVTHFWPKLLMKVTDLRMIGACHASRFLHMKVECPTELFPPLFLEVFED
Retinoic acid receptor RXR-alpha (Homo sapiens), sequence (P19793 whole entry, looked up): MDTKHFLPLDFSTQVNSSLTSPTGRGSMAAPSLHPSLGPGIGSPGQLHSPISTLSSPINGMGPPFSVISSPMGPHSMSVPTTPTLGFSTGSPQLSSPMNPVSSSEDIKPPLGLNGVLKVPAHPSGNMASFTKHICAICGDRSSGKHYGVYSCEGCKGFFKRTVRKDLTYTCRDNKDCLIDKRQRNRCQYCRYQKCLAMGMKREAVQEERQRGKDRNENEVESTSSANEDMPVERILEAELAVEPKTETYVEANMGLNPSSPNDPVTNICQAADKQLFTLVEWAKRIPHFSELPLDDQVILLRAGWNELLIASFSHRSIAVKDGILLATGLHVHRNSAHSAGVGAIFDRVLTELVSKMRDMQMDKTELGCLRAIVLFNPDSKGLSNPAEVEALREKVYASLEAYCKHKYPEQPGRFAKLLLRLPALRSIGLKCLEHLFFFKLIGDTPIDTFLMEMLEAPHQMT
Estrogen receptor beta (Homo sapiens), sequence (Q92731 whole entry, looked up, the tested form may be a part): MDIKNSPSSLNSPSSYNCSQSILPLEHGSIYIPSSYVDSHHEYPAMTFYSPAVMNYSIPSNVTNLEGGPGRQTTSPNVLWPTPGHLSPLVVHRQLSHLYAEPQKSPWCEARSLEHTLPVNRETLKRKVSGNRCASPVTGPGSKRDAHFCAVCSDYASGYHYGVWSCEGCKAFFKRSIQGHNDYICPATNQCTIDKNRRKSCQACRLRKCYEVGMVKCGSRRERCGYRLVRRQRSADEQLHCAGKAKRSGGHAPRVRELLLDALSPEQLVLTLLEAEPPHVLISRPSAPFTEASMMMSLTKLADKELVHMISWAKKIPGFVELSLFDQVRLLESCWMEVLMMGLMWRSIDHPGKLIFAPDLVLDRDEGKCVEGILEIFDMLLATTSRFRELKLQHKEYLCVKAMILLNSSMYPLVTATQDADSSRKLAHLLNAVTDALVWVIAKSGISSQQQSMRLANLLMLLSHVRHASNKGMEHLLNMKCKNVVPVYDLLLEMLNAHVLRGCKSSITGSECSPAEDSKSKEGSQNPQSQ
human Dual Specificity Protein Phosphatase 3 (DUSP3), DUSP3 (gene 1845), sequence (P51452 whole entry, looked up): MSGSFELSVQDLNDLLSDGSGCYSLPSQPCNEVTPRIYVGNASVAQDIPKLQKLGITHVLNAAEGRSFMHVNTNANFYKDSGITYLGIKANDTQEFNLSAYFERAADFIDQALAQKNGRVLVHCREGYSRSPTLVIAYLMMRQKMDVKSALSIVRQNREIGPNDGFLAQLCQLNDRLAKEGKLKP
human Neurokinin, NK2 Receptor, TACR2 (gene 6865), sequence (P21452 whole entry, looked up): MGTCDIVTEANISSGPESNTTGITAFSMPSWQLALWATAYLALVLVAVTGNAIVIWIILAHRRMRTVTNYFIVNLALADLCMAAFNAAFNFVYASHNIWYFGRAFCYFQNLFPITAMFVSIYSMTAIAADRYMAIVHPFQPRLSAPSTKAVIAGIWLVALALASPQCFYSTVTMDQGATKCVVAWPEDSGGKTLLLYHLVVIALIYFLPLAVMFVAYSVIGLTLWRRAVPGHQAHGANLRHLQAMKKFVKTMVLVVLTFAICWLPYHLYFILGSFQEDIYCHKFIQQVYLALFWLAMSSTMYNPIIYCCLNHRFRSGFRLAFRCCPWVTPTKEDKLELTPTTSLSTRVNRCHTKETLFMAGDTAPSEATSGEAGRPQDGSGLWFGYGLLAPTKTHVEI

Consider `CC(C)CCCCCCCOC(=O)c1ccccc1C(=O)OCCCCCCCC(C)C`, for which the compound was called inactive in test [1], in test [3], in [5], in [6], in test [7] and in [8]. Moreover, the outcome in test [9] and in [10] was inactive. The AC50 in test [2] is 611 nM (active); in [4], 1520 nM (active).
For the compound `C[C@]12CC[C@H]3[C@@H](CC[C@@]45O[C@@H]4C(O)=C(C#N)C[C@]35C)[C@@H]1CC[C@@H]2O`, the AC50 in [11] is 3060 nM (active); in [12], 19000 nM (active). In addition, in [13], the compound was called inactive.
As to `O=C1C(Cl)=C(Cl)C(=O)C(Cl)=C1Cl`, the AC50 was 148 nM (active) in test [14]; 1190 nM (active) in test [15]; 4010 nM (active) in test [16]; 1070 nM (active) in [17]; 4480 nM (active) in test [18]. For the same compound, the outcome in test [19] was inactive.
Consider `O=c1[nH]c(Cl)c(Cl)cc1Cl`, for which the AC50 in test [20] is 631 nM (active).

Values taken from PubChem BioAssay (EPA / NIEHS).
